Test results from PubChem BioAssay AID720504 (National Center for Advancing Translational Sciences (NCATS), 2013).
About 10,000 (2.8%) of roughly 360,000 compounds were called active. Roughly 4% stayed inconclusive and do not appear here. Many of the other results were omitted from the sample, so actives are more common in it than they were. A number with no mark means an inactive call. Calls come from the whole dose curve; as a rule, active = well fitted inhibition curve with a large enough effect; inconclusive = small, poorly fitted or top-dose-only effect; inactive = flat fitted curve, though single readings scatter.

These molecules were tested against Serine/threonine-protein kinase PLK1 (Homo sapiens) (UniProt P53350) (assay: qHTS for Inhibitors of PLK1-PDB (polo-like kinase 1 - polo-box domain): Primary Screen). Details: Plk1 PBD binding of FITC phosphopeptide, fluorescence polarization.
Source text: The polo-like kinase 1 (Plk1) is a member of a conserved subfamily of serine / threonine protein kinases that plays a pivotal roles in cell proliferation. It has a C-terminal non-catalytic region called the polo-box domain (PBD) that plays a crucial role in the subcellular localization of the Plk1. […] Furthermore, depletion of the overexpressed Plk1 by RNAi efficiently induces apoptotic cell death in cancer and reduces tumor growth in mouse xenograft models. Thus, targeting Plk1 is an appealing strategy for anti-cancer therapy. Therefore, this project aimed to screen the Molecular Libraries Small Molecule Repository (MLSMR) using a novel approach to find inhibitors that target the Plk1 PBD instead of the conventional N-terminal catalytic domain. This project employed a fluorescence polarization (FP) assay using a FITC-conjugated phospho-9-mer (p-9-mer) peptide and purified human Plk1 PBD protein. The identified small molecule inhibitors of Plk1 PBD can then further be developed into useful tools for biomedical and clinical research that complements or replaces current relevant disease therapy. NIH Chemical Genomics Center [NCGC] NIH Molecular Libraries Probe Centers Network [MLPCN] MLPCN Grant: MH100728 Assay Submitter (PI): Kyung Lee, NCI
Four microliter of 25 nM FITC-p-9-mer + 60 nM Plk1 PBD in buffer solution (final concentrations 25 nM and 60 nM respectively) or 4 uL of 25 nM FITC-p-9-mer (final concentration 25 nM) in buffer will be dispensed into a 1,536 Greiner medium-binding black solid plate. Small molecules at final concentrations of 18 nM to 57 uM and positive control phospho-9-mer (sequence: Ac-PPLHSpTAI-NH2) at final concentrations 26 nM to 57 uM and phospho-13-mer (sequence: Ac-[…]pTAI-NH2) at final concentrations of 1 nM to 2.3 uM will be pin-transferred (23 nL) to the plate via a Kalypsys pin-tool robotics equipped with a 1,536-pin array. The reaction plate will be centrifuged for 1 min at 1000 rpm and incubated at room temperature for 10 min. The FITC fluorescence signals will be read using the PerkinElmer ViewLux plate reader at 480 / 20 nm excitation and 540 / 20 nm S and P polarization emission wavelengths. Reagent bottles will be kept submerged into 4 °C recirculating chiller bath and all liquid lines will be covered with aluminum foil to minimize degradation. Library plates will be screened starting from the lowest to the highest concentrations to minimize compound carryover. Vehicle only plates, with DMSO being pin-transferred instead of compound solutions, will be included regularly throughout the screen to record any systematic shifts in assay signal.
% is set by controls: 0 for no effect and ±100 for the full control effect; potency is the fitted concentration of half-maximal effect.
Note: nearly all actives have a fitted effect of over 65% in size.
Throughout, for max response, negative = inhibition: series mostly up to about 57 µM.

Chain of Serine/threonine-protein kinase PLK1 (Homo sapiens) (P53350 whole entry, looked up, the tested form may be a part): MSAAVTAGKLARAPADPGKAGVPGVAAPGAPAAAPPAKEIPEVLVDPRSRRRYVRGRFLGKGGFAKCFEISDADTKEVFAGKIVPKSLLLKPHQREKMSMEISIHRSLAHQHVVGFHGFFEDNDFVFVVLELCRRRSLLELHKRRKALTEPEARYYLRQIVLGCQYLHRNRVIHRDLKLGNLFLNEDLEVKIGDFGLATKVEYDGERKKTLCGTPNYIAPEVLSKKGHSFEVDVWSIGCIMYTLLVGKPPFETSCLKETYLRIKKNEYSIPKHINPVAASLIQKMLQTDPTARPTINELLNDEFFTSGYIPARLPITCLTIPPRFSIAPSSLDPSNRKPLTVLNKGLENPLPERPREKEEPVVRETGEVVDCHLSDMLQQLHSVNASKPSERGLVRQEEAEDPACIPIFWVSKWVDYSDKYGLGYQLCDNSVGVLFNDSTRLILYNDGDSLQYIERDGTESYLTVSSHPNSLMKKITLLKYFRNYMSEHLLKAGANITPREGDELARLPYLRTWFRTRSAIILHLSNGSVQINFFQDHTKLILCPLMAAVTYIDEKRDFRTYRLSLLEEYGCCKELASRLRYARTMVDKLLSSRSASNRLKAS

Going from CCc1nc2c(OCCOc3ccc(F)cc3)cccn2c1N(C)C(=O)c1ccccc1F to CN(C)C(=O)c1cccc(-c2cnc3c(NC=O)cc(-c4ccc(F)cc4)cn23)c1, the max response, negative = inhibition falls from -3.7% to -19.5%.

Going from CC(=O)c1cccc(-c2cnc3c(NC=O)cc(-c4ccccc4Oc4ccccc4)cn23)c1 to CC(=O)Nc1cccc(-c2cc(NC(C)=O)c3ncc(-c4ccccc4)n3c2)c1, the max response, negative = inhibition falls from -5.21% to -16.7%.

Compared with C[C@@H]1CN([C@@H](C)CO)C(=O)CCCn2nncc2CO[C@@H]1CN(C)S(=O)(=O)c1ccc(-c2ccccc2)cc1, C[C@H](CO)N1C[C@H](C)[C@@H](CN(C)S(=O)(=O)c2ccc(F)cc2)OCc2cnnn2CCCC1=O is lower in max response, negative = inhibition: -14.2% for the first, -19.3% for the second.

Going from O=C1[C@H]2[C@@H](c3ccc(C(F)(F)F)cc3)N[C@]3(CCCN(Cc4ccc(Cl)cc4)C3=O)[C@H]2C(=O)N1Cc1ccccc1 to CCOc1ccc(CCN2C(=O)C(=O)N([C@@H](Cc3ccc(O)cc3)CN3CCC[C@H]3CN3C(=O)C(=O)NC[C@@H]3CC(C)C)C[C@@H]2Cc2ccccc2)cc1, the max response, negative = inhibition falls from -4.13% to -15%.

First: CCOC(=O)C(=O)Nc1nc(-c2ccccc2)c(CC)s1
Second: CCOc1ccc(-c2nc(C)sc2CC(=O)O)cc1
The max response, negative = inhibition of the first is lower: -16.3% for the first, -0.634% for the second.

Compared with CC(C)n1ncc2c(C(=O)N3CCN(Cc4cccs4)CC3)cc(C3CC3)nc21, CC(=O)N1CCN(C(=O)c2cc(-c3ccc(Cl)s3)nc3ccccc23)CC1 is higher in max response, negative = inhibition: -8.38% for the first, 4.68% for the second.

First: Cc1cccc(C)c1-n1nnnc1C1(C)CCC(=O)N1CCOc1ccccc1 (stereo unspecified)
Second: COc1cccc(N2C(=O)CC(N3CCc4ccccc4C3)C2=O)c1 (stereo unspecified)
The max response, negative = inhibition of the first is lower: -8.78% for the first, -2.65% for the second.

Going from COc1ccc(C2=Nc3ccccc3NC(=O)C2N(C(=O)c2cc3ccccc3[nH]2)c2ccccc2)cc1 (stereo unspecified) to COc1ccc(NC(=O)ON=C2c3ccccc3-c3ccccc32)cc1, the max response, negative = inhibition falls from 5.46% to -8.43%.

Going from Cc1cc(C(=O)OCC(=O)N2C(C)CCCC2C)c2ccccc2n1 (stereo unspecified) to COC(=O)c1ccccc1SC1CC(=O)N(c2cccc(C)c2)C1=O (stereo unspecified), the max response, negative = inhibition falls from -9.12% to -24.8%.

First: O=C(Nc1ccc(F)cc1)C(CCc1ccccc1)N1CCN(CC(=O)N2CCCC2)CC1 (stereo unspecified)
Second: Cn1c(CNC(=O)c2ccco2)nnc1SCC(=O)N1CCN(c2ccccc2)CC1
The max response, negative = inhibition of the first is higher: -3.84% for the first, -4.04% for the second.

Compared with Cc1ccc(C(=O)OCC(=O)NCc2ccc3c(c2)OCO3)s1, COc1cccc(CC(=O)OCC(=O)NCc2ccc3c(c2)OCO3)c1 is higher in max response, negative = inhibition: -7.48% for the first, -5.11% for the second.

First: Cc1c(C(=O)NCc2ccc(C#N)cc2)sc(=O)n1Cc1ccc(C(=O)N(C)C)cc1
Second: Cc1c(C(=O)NCC2CC2)sc(=O)n1Cc1cccc(F)c1
The max response, negative = inhibition of the first is lower: -10.6% for the first, 3.08% for the second.

Compared with CN1C(=O)/C(=C\c2cc(Br)cs2)c2ccccc21, CCCCN1C(=O)/C(=C(/C#N)C(N)=O)c2ccccc21 is lower in max response, negative = inhibition: 9.61% for the first, -17.1% for the second.

Going from O=C(N=C1SC2CS(=O)(=O)CC2N1Cc1ccccc1)c1ccccc1 (stereo unspecified) to COC(=O)[C@@]12C[C@@H](CC(=O)NCCCCc3ccccc3)C(=O)N(Cc3ccccc3)C1=CCC(C)(C)C2, the max response, negative = inhibition rises from -10.4% to -7.29%.

First: O=C(C1Cc2ccccc2CN1C(=O)c1ccco1)N1CCN(c2ccccc2)CC1 (stereo unspecified)
Second: CCn1c(CNC(=O)c2ccccc2)nnc1SCC(=O)N1CCN(c2ccccc2)CC1
The max response, negative = inhibition of the first is lower: -14.9% for the first, -1.21% for the second.

Compared with CC(=O)c1ccc(N2Cc3ccccc3C2)cc1, Cc1ccc(NC(=O)Nc2ccccc2)c(Br)c1 is higher in max response, negative = inhibition: -10.7% for the first, -8.61% for the second.

Compared with CSc1ncnc2c1ncn2CCCNCC1CCCCC1, CSc1ncnc2c1ncn2CCCNCC(C)c1ccccc1 (stereo unspecified) is lower in max response, negative = inhibition: 2.12% for the first, 1.77% for the second.

Compared with Cc1c(NC(=O)COC(=O)/C=C/c2cccc(F)c2)c(=O)n(-c2ccccc2)n1C, Cc1cccc(NC(=O)C(C)SCc2ccccc2)c1 (stereo unspecified) is lower in max response, negative = inhibition: -2.07% for the first, -10.4% for the second.

First: N#CC1(Nc2ccc3c4c(cccc24)CC3)CCCCC1
Second: Cc1ccccc1S(=O)(=O)NC(=O)C1(C)CCN1C(=O)C1(c2ccccc2)CCCC1 (stereo unspecified)
The max response, negative = inhibition of the first is lower: -12.6% for the first, 2.57% for the second.

Going from CCOC(=O)CSc1ncc(-c2cccc(Cl)c2)cn1 to CCCOc1ccc(F)cc1-c1cc(C(=O)Nc2ccc(F)c(Cl)c2)[nH]n1, the max response, negative = inhibition rises from -7.44% to 0.655%.

First: Cc1oc(-c2ccccc2Cl)[n+]([O-])c1C
Second: COc1ccccc1-c1n[nH]nc1C1=CC(=O)CC(C)(C)C1
The max response, negative = inhibition of the first is higher: -3.14% for the first, -7.34% for the second.

Compared with CC(C)c1ccc(CC(=O)N2CCC2(C)C(=O)NS(=O)(=O)c2ccc(C(C)(C)C)cc2)cc1 (stereo unspecified), O=C(Nc1ccc(F)cc1)c1ccc(S(=O)(=O)NCc2cccnc2)cc1 is higher in max response, negative = inhibition: -5.51% for the first, -1.16% for the second.

Going from CCCC(NS(=O)(=O)c1ccc(OC)cc1)C(=O)O (stereo unspecified) to COc1ccc(S(=O)(=O)N2CCC(C(=O)NCCC(=O)Nc3ccccc3OC)CC2)cc1, the max response, negative = inhibition rises from -2.19% to 2.5%.

Going from COc1ccc(NS(=O)(=O)c2ccc(Oc3c(C#N)cccc3C#N)cc2)cc1 to COc1ccc(C(=O)N2CCCCC2c2cc(C(=O)Nc3ccccc3)no2)cc1 (stereo unspecified), the max response, negative = inhibition falls from -0.548% to -2.81%.

Going from COC(=O)c1c(NC(=O)C(=O)N2CCCCC2)sc2c1CC(C)(C)OC2 to CCOC(=O)N1CCN(C(=O)C(=O)Nc2sc3c(c2C#N)CC(C)(C)OC3)CC1, the max response, negative = inhibition falls from -13.1% to -23.2%.

First: CC(C)C[C@H]1CNC(=O)C(=O)N1C[C@@H]1CCCN1C[C@H](Cc1ccccc1)N1C[C@H](CC(C)C)N(CC2CCCCCC2)C(=O)C1=O
Second: Cc1cccc(S(=O)(=O)N(C)C[C@@H]2OCc3cnnn3CCCC(=O)N([C@H](C)CO)C[C@@H]2C)c1
The max response, negative = inhibition of the first is higher: 2.6% for the first, -8.68% for the second.

First: CN1CCN(c2ccc(NC(=O)c3ccc4c(c3)[nH]c(=O)n4Cc3ccc(F)cc3)cc2)CC1
Second: Cc1cccc(N2C(=O)c3ccc(C(=O)Nc4cccc(C(=O)O)c4)cc3C2=O)c1
The max response, negative = inhibition of the first is lower: -2.57% for the first, 2.25% for the second.

Compared with Cc1ccc(CS(=O)(=O)c2ncc(Cl)c(C(=O)Nc3nnc(C)s3)n2)cc1, CS(=O)(=O)c1ccc(Cl)c(NC(=O)COC(=O)c2ncc(Cl)c(Cl)c2Cl)c1 is higher in max response, negative = inhibition: -16.3% for the first, -10.8% for the second.

Compared with O=C(C[C@H]1C[C@@H]2c3cc(NC(=O)C4CCC4)ccc3O[C@@H]2[C@H](CO)O1)NC1CCCCC1, CCCNC(=O)c1cc(C2CCCCN2S(=O)(=O)c2cn(C)cn2)on1 (stereo unspecified) is higher in max response, negative = inhibition: -5.12% for the first, -4.21% for the second.

Compared with C[C@H]1CN([C@@H](C)CO)C(=O)c2cc(-c3cccc(F)c3)cnc2O[C@@H]1CN(C)S(C)(=O)=O, Cc1cccc(N2C(=O)SC(N(CC(=O)O)c3cccc(C)c3)C2=O)c1 (stereo unspecified) is lower in max response, negative = inhibition: -9.21% for the first, -27.2% for the second.

Compared with COc1ccc(-c2c(C#N)cnc(C)c2C)c(O)c1OC, C#CCN1C(=O)C(O)(CC(=O)c2cc(OC)ccc2OC)c2ccccc21 (stereo unspecified) is higher in max response, negative = inhibition: -12.9% for the first, -9.34% for the second.

Going from O=C(Nc1cccc2ccccc12)c1[nH]c(-c2ccccc2)c2c1C(=O)N(C1CC1)C2=O to Cc1ccc(-c2ccc(C3=CC(=O)CC(C)(C)C3=O)cc2)cc1, the max response, negative = inhibition rises from -21.7% to -0.955%.

Going from CCc1c(C)sc(NC(=O)c2ccc(Br)o2)c1C(=O)OC to CCc1cccc(C)c1NC(=O)COC(=O)CNC(=O)c1cccs1, the max response, negative = inhibition rises from -7.98% to -0.37%.

Compared with CC(=O)Nc1nc(N(C)C)nc(N(C)C)n1, CN(C)c1nc(NN)nc(Nc2ccc(F)cc2)n1 is lower in max response, negative = inhibition: 6.17% for the first, 4.54% for the second.

Molecule COCCNc1nc(NCc2ccc(NC(C)=O)cc2)c2sccc2n1 has a max response, negative = inhibition of -10.2%.

In the case of C/C(=N/Nc1nc(-c2ccccc2)c(CC(=O)O)s1)c1ccccc1, the Potency is reported as 13.4 µM (active).
With COC(=O)c1cc(N2CCNCC2)nc2ccccc12 the Potency was 23.8 µM (active).
Cc1cc(Br)ccc1SCC(=O)OCC(=O)NCc1ccc2c(c1)OCO2 was tested, and the Potency was 29.9 µM (active).
In the case of CN1C(=O)/C(=N/OC(=O)c2ccccc2Br)c2ccccc21, the Potency is reported as 23.8 µM (active).
For CC(=O)N1Cc2ccccc2CC1C(=O)O (stereo unspecified), the Potency was 2.67 µM (active).
With Cc1oc(-c2cccc(Cl)c2)[n+]([O-])c1C the Potency was 29.9 µM (active).
With COc1ccc(S(=O)(=O)/N=C2\C=C(NS(=O)(=O)c3ccccc3)C(=O)c3ccccc32)cc1 the Potency was 29.9 µM (active).
CC1(C)Cc2c(sc(NC(=O)C(=O)N3CCOCC3)c2C#N)CO1 was tested, and the Potency was 9.47 µM (active).
Cc1cccc(CS(=O)(=O)c2ncc(Cl)c(C(=O)Nc3ccc(F)cc3)n2)c1 was tested, and the Potency was 16.8 µM (active).
For Cc1cccc(NC(=O)c2nc(S(=O)(=O)Cc3ccccc3)ncc2Cl)c1, the Potency was 8.44 µM (active).
For Cn1c(Cc2cccc3ccccc23)nnc1SCC(=O)N1CCN(c2cccc(Cl)c2)CC1, the Potency was 29.9 µM (active).
In the case of CCc1c(C)sc(NC(=O)c2cccs2)c1C(N)=O, the Potency is reported as 4.74 µM (active).
For CN(C)c1nc(Nc2ccc(Cl)c(Cl)c2)nc(N(C)C)n1, the Potency was 2.99 µM (active).
With COc1ccc2c(c1)C(=C(C#N)C#N)C(=O)N2CCc1ccccc1 the Potency was 2.67 µM (active).
For CS(=O)(=O)c1ccc(Cl)c(NC(=O)Nc2ccccc2)c1, the Potency was 23.8 µM (active).
In the case of Cc1cccc(N2C(=O)CC(SC(N)=Nc3ccccc3)C2=O)c1 (stereo unspecified), the Potency is reported as 23.8 µM (active).
Cc1cccc(N2C(=O)SC(SC(=Nc3ccccc3)Nc3ccccc3)C2=O)c1 (stereo unspecified) was tested, and the Potency was 15 µM (active).
